Source: PubChem BioAssay (National Center for Advancing Translational Sciences (NCATS))
ALOX12 inh: inhibitors of human 12S-lipoxygenase ALOX12 | P18054 | purified 12hLO, xylenol orange hydroperoxide absorbance | Potency, µM (top dose mostly 108 µM), without a hit: top-dose activity change, negative = inhibition, hits mostly inhibitors | 580,000 tested, 1.1% active; also: potency is read from the fitted curve at half-maximal effect
Target sequence (P18054 whole entry, looked up): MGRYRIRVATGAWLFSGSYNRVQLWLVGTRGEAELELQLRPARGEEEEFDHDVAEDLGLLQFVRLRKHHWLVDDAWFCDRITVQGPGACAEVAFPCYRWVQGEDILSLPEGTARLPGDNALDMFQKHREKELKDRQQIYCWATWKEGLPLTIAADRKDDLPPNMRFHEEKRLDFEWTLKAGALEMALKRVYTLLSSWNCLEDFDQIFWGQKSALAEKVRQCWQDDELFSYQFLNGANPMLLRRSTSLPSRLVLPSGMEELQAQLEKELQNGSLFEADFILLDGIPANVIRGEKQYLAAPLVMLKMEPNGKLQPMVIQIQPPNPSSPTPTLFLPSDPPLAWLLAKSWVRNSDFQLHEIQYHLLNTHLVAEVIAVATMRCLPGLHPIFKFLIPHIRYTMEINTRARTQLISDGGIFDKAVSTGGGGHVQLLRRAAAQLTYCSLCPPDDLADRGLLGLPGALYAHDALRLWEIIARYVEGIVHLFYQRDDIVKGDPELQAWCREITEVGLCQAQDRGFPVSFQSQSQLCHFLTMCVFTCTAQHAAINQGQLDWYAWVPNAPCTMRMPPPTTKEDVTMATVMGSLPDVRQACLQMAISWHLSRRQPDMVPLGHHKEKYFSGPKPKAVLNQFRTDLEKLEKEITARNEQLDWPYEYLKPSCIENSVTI
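Hydroperoxide product was detected by ferrous iron/xylenol orange as the 573 to 405 nm absorbance ratio. Arachidonic acid at 40 uM (final) was turned over for 30 min at room temperature by 150 nM human 12hLO, pH 7.0 Hepes buffer, after 15 min compound preincubation.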
DT40 TDP1 CPT: growth inhibition of DT40 Tdp1-/-;hTDP1 cells with camptothecin (screen for TDP1 inhibitors). Potency, µM (highest dose often 46.2 µM), for the others: top-dose activity change, negative = growth inhibition, hits mostly inhibitors. AID 686979. 420,000 tested, 12% active. chicken DT40 Tdp1-/-;hTDP1 cells + 20 nM CPT, ATP luminescence, 48 h; also: potency is read from the fitted curve at half-maximal effect; nearly all actives have a fitted effect of over 55% in size
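Chicken DT40 Tdp1-/- cells complemented with human TDP1, 400 cells/well, exposed to compounds plus 20 nM camptothecin for at least 48 h at 37 C; viability read as ATP content by CellTiter-Glo luminescence.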
IL-1B inflam inh: inflammasome signaling inhibition, IL-1 beta readout; THP-1 LPS/ATP IL-1B secretion, AlphaLISA, 16 h; active compounds read low; activity change, % at 57.5 µM; 360,000 tested, 4.7% active; AID 743279; in the data active = activity change below about -50%; inconclusive = mostly about -30% to -49%
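THP-1 cells pretreated 1 hr with compounds (up to 57.5 uM final), then stimulated with LPS (250 ng/mL final) plus ATP (1.25 mM final); secreted IL-1B measured by AlphaLISA after 16 hr, decreased signal indicating inhibition.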
HT1080-NT tox: kills 2HG-producing HT-1080-NT fibrosarcoma cells | HT-1080-NT fibrosarcoma viability, CellTiter-Glo ATP luminescence, 48 h | Potency, µM (doses to about 46.1 µM), inactives show at the top dose activity, negative = less viability, usual class: cytotoxic | 360,000 tested, 1.6% active | AID 686970;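 also: NT is the 2HG producing partner of a matched IDH1 knockdown line; potency is read from the fitted curve at half-maximal effect; 0% = DMSO-treated cells and -100% = media-only wells without cells; nearly all actives have a fitted effect of over 55% in size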
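A 48-hour cytotoxicity screen used HT-1080-NT cells plated 2 hours before compound delivery. ATP-based CellTiter-Glo luminescence measured viability, normalized to DMSO and no-cell controls.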
DT40 TDP1 no CPT: qHTS for Inhibitors of human tyrosyl-DNA phosphodiesterase 1 (TDP1): qHTS in cells in absence of CPT | AID 686978, 2013 | 420,000 tested, 15% active | DT40 Tdp1-/- hTDP1 cells, no CPT, ATP luminescence, 48 h | Potency, µM (series often up to 46.2 µM), for inactives: at the top dose activity change, negative = growth inhibition, most hits filed as inhibitors; also: potency is read from the fitted curve at half-maximal effect; nearly all actives have a fitted effect of over 55% in size
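Cells were dispensed at 400 per well, compounds added by pin tool, plates incubated ≥48 hr at 37 °C, then CellTiter-Glo added for 30 min at room temperature before luminescence reading. Line: DT40 Tdp1-/- complemented with hTDP1; camptothecin omitted.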
HT1080 IDH1KD tx: HT-1080 IDH1 knockdown cell toxicity (counter line). HT-1080 IDH1 knockdown viability, ATP luminescence, 48 h. Potency, µM (series often up to 46.1 µM), inactives show at the highest dose activity, negative = toxicity, usual class: cytotoxic. 360,000 tested, 2% active. AID 686971;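 also: potency is read from the fitted curve at half-maximal effect; 0% = DMSO wells and -100% = cell-free medium wells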
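In this qHTS, HT-1080 cells depleted of IDH1 are exposed for 48 h at 37 °C to compound titrations. Toxicity is scored from CellTiter-Glo luminescence, with DMSO as full viability and medium alone as none.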
* marks the source's active call; other numbers are inactive results; [ ] = remark or other dose. This is one part of a sample in which hits are shown more often than they occur. Unless noted, calls follow the shape of the dose curve; as a rule, active = well fitted curve in the direction sought with a large enough effect; inconclusive = small, poorly fitted or top-dose-only effect, or another doubt; inactive = no such curve, though single readings can be large; an effect the other way counts as inactive or inconclusive. Unless noted, % is scaled to controls: 0 for no effect and ±100 for the full control effect.

Screening CCc1ccccc1NC(=O)CN(c1ccccc1)S(=O)(=O)c1ccsc1C(=O)OC returned ALOX12 inh -25.0%, DT40 TDP1 CPT 16.4µM* and DT40 TDP1 no CPT 18.4µM*.
Fc1ccc(CSc2nc3ccccc3s2)cc1 was read as ALOX12 inh 18.1%.
Screening Cc1cc(C(C)(C)C)cc(C)c1C[n+]1ccc2ccccc2c1 returned ALOX12 inh -6.9%, DT40 TDP1 CPT 0.411µM*, IL-1B inflam inh -51.6*, HT1080-NT tox inconclusive, DT40 TDP1 no CPT 0.231µM* and HT1080 IDH1KD tx inconclusive.
For Cc1ccc(C)c(C(=O)COc2ccccc2[N+](=O)[O-])c1 the results were ALOX12 inh 0.8%, DT40 TDP1 CPT 5.17µM*, IL-1B inflam inh -51.3*, HT1080-NT tox -0.9%, DT40 TDP1 no CPT 10.3µM* and HT1080 IDH1KD tx inconclusive.
Screening CCCNC(=O)C1CCCN(S(=O)(=O)c2ccc3c(c2)CC(C)N3C(=O)C2CC2)C1 (centres undefined) returned ALOX12 inh -8.4%, DT40 TDP1 CPT inconclusive, IL-1B inflam inh -8.4, HT1080-NT tox 10.1%, DT40 TDP1 no CPT inconclusive and HT1080 IDH1KD tx -3.8%.
For O=C(N/N=C/c1cc(Br)cc(Br)c1O)c1cccc(S(=O)(=O)N2CCOCC2)c1 the results were ALOX12 inh 0.0%, DT40 TDP1 CPT 3.66µM*, IL-1B inflam inh 79.6, HT1080-NT tox -25.9%, DT40 TDP1 no CPT 3.66µM* and HT1080 IDH1KD tx inconclusive.
For Cn1ccc(NC(=O)c2ccc3c(c2)NC(C)(COc2ccccc2)CO3)n1 (centres undefined) the results were ALOX12 inh 14.0%[176 µM].
Screening Cc1ccc(C)c(N2CCN(S(=O)(=O)c3ccc(C4CCCCC4)cc3)CC2)c1 returned ALOX12 inh 0.0%.
Cc1ccc(S(=O)(=O)c2nc(-c3ccccc3F)oc2NCc2ccccc2)cc1 was read as ALOX12 inh -15.5%, DT40 TDP1 CPT inconclusive and DT40 TDP1 no CPT 20.6µM*.
`CCc1ccc(NC(=O)CNC(=O)c2ccc(OC)cc2)cc1` gave ALOX12 inh -28.3%.
`Cc1cc(C)cc(NC(=S)N(Cc2ccc(Cl)cc2)Cc2ccc(C(=O)O)cc2)c1` gave ALOX12 inh 35.5µM*, DT40 TDP1 CPT -27.3%, IL-1B inflam inh 3.7, HT1080-NT tox 3.1%, DT40 TDP1 no CPT -29.8% and HT1080 IDH1KD tx inconclusive.
For Cc1ccc(-c2nc3ccccn3c2NCc2ccc3c(c2)OCO3)cc1 the results were ALOX12 inh 0.0%, DT40 TDP1 CPT 20.6µM*, IL-1B inflam inh inconclusive, HT1080-NT tox inconclusive, DT40 TDP1 no CPT inconclusive and HT1080 IDH1KD tx inconclusive.
For COCCCNC(=O)c1c(NC(=O)c2cccs2)sc2c1CCCC2 the results were ALOX12 inh -13.9%, DT40 TDP1 CPT -22.2%, IL-1B inflam inh -9.8, HT1080-NT tox 6.7%, DT40 TDP1 no CPT inconclusive and HT1080 IDH1KD tx 2.4%.
CN(C)S(=O)(=O)c1ccc2[nH]cc(/C=C/c3nc4ccccc4c(=O)n3-c3ccccc3)c2c1 was read as ALOX12 inh -7.4%, DT40 TDP1 CPT 5.8µM*, IL-1B inflam inh 11.8, HT1080-NT tox inconclusive, DT40 TDP1 no CPT 5.17µM* and HT1080 IDH1KD tx inconclusive.
`CN(C)C[C@@H]1CN(C)C[C@H]1N` gave ALOX12 inh 112.7%.
CCC(CNC(=O)c1cc(=O)c2ccccc2o1)c1ccccc1 (centres undefined) was read as ALOX12 inh -3.9%.
For O=Nc1c(O)n(Cc2ccc(Cl)c(Cl)c2)c2ccccc12 the results were ALOX12 inh -48.3%, DT40 TDP1 CPT inconclusive, IL-1B inflam inh -58.9*, HT1080-NT tox -25.3%, DT40 TDP1 no CPT inconclusive and HT1080 IDH1KD tx inconclusive.
`CCCOc1nc2ccccc2nc1N1CCC(C(=O)NCc2ccc(Cl)cc2)CC1` gave ALOX12 inh 3.2%.
Screening CCCCC1=CC2=C(c3ccco3)C(=O)C(C)(OC(=O)c3ccc(OC)cc3)C(=O)C2=CN1c1ccccc1 (centres undefined) returned DT40 TDP1 CPT 23.1µM*, IL-1B inflam inh 10.0, HT1080-NT tox 2.0%, DT40 TDP1 no CPT inconclusive and HT1080 IDH1KD tx -0.9%.
For CC(C)(C)C1CCc2nc(NC(=O)COc3ccccc3[N+](=O)[O-])sc2C1 (centres undefined) the results were ALOX12 inh -9.8%, DT40 TDP1 CPT 16.4µM* and DT40 TDP1 no CPT inconclusive.
Screening CCOc1cc(N2CCOCC2)c(OCC)cc1NC(=O)CSc1ncccn1 returned ALOX12 inh 0.6%, DT40 TDP1 CPT -23.0%, IL-1B inflam inh 31.4, HT1080-NT tox 3.0%, DT40 TDP1 no CPT inconclusive and HT1080 IDH1KD tx -2.7%.
`O=C(CSc1nc(-c2ccccc2)cs1)Nc1nccs1` gave ALOX12 inh 38.4%, DT40 TDP1 CPT inconclusive, IL-1B inflam inh 36.5, HT1080-NT tox inconclusive, DT40 TDP1 no CPT 16.4µM* and HT1080 IDH1KD tx inconclusive.
For Cc1ccc(-n2nnnc2SCC(=O)Nc2ccccc2N2CCCCC2)cc1C the results were ALOX12 inh 0.6%, DT40 TDP1 CPT inconclusive, IL-1B inflam inh -8.2, HT1080-NT tox -8.8%, DT40 TDP1 no CPT 18.4µM* and HT1080 IDH1KD tx -13.0%.
Screening CCOc1cccc(CNC(=O)c2ccc(Cn3ccn4nc5c(c4c3=O)CCCC5)cc2)c1 returned ALOX12 inh 24.0%.
For Cc1cnc(NC(=O)C(C)Oc2cc(Cl)ccc2Cl)s1 (centres undefined) the results were ALOX12 inh 41.6%.
For Cc1ccccc1C(=O)N(Cc1ccco1)C1CC1 the results were ALOX12 inh 18.5%.
Screening O=C(Nc1ccc(S(=O)(=O)NCc2cccnc2)cc1)c1ccco1 returned ALOX12 inh 0.0%, DT40 TDP1 CPT inconclusive, IL-1B inflam inh 21.8, HT1080-NT tox 2.8%, DT40 TDP1 no CPT inconclusive and HT1080 IDH1KD tx -1.5%.
